Values without a mark were called inactive. For some of these results: Entries with a potency or affinity are not part of this list. Active and inactive are the calls of the source. Unless noted, how the calls were made is not given here.
How the values were obtained:
[1] = antimalarial activity against Dd2 strain (AID 2302;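 active means growth inhibition above 50% at the single 2 µM test dose, taken to imply half-maximal potency below 2 µM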;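 further: 0% = DMSO untreated growth and 100% = chloroquine plus artemisinin killed control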); details: P. falciparum Dd2 in RBCs, LDH growth readout, 72 h; at 2 µM; hits give high values
[2] = human hepatoma cell viability loss – ATP luminescence, cytotoxicity control for P. falciparum antimalarial project, primary screen (AID 2303;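 active means inhibition above 50%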;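 further: 0% = DMSO wells and 100% = digitonin-killed cells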); details: HepG2 viability, 24-48 h, at 10 µM, hits give high values
[3] = target: L-lactate dehydrogenase (Plasmodium falciparum (isolate CDC / Honduras)) (UniProt Q27743); assay: PfLDH activity inhibition – cell lysate, 3D7 strain, counter-screen for P. falciparum growth inhibition project (AID 2304);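 further: 0% = vehicle and 100% = reference inhibitor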; details: P. falciparum 3D7 crude extract, LDH APAD/NBT absorbance; at 2 µM; hits give high values
L-lactate dehydrogenase (Plasmodium falciparum (isolate CDC / Honduras)), sequence (Q27743 whole entry, looked up): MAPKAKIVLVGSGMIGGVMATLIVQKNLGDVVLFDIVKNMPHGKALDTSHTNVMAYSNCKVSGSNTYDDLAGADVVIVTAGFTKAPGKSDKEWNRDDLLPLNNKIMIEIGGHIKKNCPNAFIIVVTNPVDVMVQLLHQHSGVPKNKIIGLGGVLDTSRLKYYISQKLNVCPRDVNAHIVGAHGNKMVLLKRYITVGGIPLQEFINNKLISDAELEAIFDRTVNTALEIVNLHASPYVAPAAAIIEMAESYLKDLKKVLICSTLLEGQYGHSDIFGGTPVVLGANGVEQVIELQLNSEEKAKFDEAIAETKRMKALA

[4] = inhibition of 3D7 malaria parasite growth – strain 3D7 (AID 2306);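 further: 0% = DMSO wells and 100% = chloroquine plus artemisinin control wells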; details: P. falciparum 3D7 erythrocytic growth, LDH absorbance, 72 h; at 2 µM; hits give high values
[5] = target: Calcium-dependent protein kinase 1 (Plasmodium falciparum (isolate 3D7)) (UniProt P62344); assay: PfCDPK1 kinase inhibitors, biochemical, TCAMS library (AID 1159585; cut-off not given, nearly all actives have IC50 up to about 0.98 µM;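 further: inhibitors leave more ATP so luminescence rises with inhibition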); details: recombinant PfCDPK1, Kinase-Glo ATP depletion luminescence
Calcium-dependent protein kinase 1 (Plasmodium falciparum (isolate 3D7)), sequence (P62344 whole entry, looked up): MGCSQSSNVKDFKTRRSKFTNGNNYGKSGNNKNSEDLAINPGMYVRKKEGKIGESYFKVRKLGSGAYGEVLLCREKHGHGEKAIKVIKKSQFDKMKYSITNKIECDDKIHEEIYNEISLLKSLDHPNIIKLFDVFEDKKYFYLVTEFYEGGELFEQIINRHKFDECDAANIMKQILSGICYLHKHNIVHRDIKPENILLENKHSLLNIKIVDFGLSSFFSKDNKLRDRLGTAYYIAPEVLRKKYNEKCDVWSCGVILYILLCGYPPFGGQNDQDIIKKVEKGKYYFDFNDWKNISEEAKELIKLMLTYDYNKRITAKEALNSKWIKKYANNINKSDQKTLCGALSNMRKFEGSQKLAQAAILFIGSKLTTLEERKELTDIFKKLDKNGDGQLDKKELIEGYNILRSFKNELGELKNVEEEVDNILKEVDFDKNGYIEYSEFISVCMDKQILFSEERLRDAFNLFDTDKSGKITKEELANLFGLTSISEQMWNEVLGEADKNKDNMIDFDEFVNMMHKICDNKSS

[6] = target: Plasmodium falciparum protein kinase 6 (PK6, PF3D7_1337100) (UniProt Q8IDW1); assay: PfPK6 kinase inhibitors, biochemical, TCAMS library (AID 1159586); details: recombinant PfPK6, Kinase-Glo ATP depletion luminescence
Plasmodium falciparum protein kinase 6 (PK6, PF3D7_1337100), sequence (Q8IDW1 1-305): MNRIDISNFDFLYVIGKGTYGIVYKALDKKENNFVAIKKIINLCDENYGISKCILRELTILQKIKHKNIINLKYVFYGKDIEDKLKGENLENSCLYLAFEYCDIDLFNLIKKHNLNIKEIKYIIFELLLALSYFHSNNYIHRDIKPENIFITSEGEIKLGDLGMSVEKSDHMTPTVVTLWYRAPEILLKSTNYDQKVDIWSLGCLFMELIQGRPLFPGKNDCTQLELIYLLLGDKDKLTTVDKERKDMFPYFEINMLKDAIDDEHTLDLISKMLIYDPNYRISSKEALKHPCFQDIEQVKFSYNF

[7] = target: Protein kinase 7 (PK7), Plasmodium falciparum 3D7 (PF3D7_0213400) (UniProt Q7YTF7); assay: inhibition of Plasmodium PK7 catalytic activity – biochemical, TCAMS antimalarial set, Kinase-Glo luminescence (AID 1159587); details: recombinant PfPK7, Kinase-Glo ATP depletion luminescence
Protein kinase 7 (PK7), Plasmodium falciparum 3D7 (PF3D7_0213400), sequence (Q7YTF7 1-343): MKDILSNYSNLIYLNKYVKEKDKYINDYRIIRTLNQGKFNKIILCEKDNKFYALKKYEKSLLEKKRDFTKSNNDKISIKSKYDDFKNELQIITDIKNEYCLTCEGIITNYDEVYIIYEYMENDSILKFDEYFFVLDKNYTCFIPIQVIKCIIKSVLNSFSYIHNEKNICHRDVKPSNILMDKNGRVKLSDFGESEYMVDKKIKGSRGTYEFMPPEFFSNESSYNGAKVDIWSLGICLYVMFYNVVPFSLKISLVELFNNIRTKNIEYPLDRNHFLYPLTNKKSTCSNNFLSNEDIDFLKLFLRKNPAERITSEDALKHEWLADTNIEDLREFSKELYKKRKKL

[8] = target: Calcium-dependent protein kinase 4 (Plasmodium falciparum (isolate 3D7)) (UniProt Q8IBS5); assay: PfCDPK4 kinase inhibitors, biochemical, TCAMS library (AID 1159588; cut-off not given, nearly all actives have IC50 up to about 0.91 µM); details: recombinant PfCDPK4, Kinase-Glo ATP depletion luminescence
Calcium-dependent protein kinase 4 (Plasmodium falciparum (isolate 3D7)), sequence (Q8IBS5 whole entry, looked up): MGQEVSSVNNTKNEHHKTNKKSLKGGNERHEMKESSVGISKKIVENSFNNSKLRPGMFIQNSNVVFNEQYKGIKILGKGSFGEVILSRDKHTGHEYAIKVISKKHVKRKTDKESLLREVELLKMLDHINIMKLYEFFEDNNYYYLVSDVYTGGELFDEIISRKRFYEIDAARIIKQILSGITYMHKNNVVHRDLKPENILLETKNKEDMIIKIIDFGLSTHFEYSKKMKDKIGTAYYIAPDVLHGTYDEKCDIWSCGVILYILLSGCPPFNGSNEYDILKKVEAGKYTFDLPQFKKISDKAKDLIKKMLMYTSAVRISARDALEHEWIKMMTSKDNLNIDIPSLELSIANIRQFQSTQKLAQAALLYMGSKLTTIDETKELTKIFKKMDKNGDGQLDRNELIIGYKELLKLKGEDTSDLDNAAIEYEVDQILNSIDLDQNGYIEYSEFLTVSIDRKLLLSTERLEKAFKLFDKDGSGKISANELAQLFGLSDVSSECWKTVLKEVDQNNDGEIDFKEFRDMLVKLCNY

With `NCCCNc1ccnc2cc(Cl)ccc12` the growth inhibition [1] was 25%, the inhibition [2] was 14% and the inhibition [3] was 0%. The growth inhibition [4] was 101% (active), the outcome [5] was “inactive” and the outcome [6] was “inactive”. For the same compound, the outcome [7] was “inactive” and the outcome [8] was “inactive”.
`OC1CCCN(Cc2ccc(-c3cccc(-c4nc5ccc(F)cc5[nH]4)c3)cc2)C1` (centres undefined) gave a growth inhibition [1] of 49%, an inhibition [2] of 28% and an inhibition [3] of -5%. For the same compound, the growth inhibition [4] was 99% (active), the outcome [5] was “inactive” and the outcome [6] was “inactive”. For the same compound, the outcome [7] was “inactive” and the outcome [8] was “inactive”.
In the case of `CNC(=O)c1cnc(Nc2ccc(N3CCN(C)CC3)cc2)nc1Nc1cccc([N+](=O)[O-])c1`, the growth inhibition [1] is reported as 100% (active), the inhibition [2] is reported as 31% and the inhibition [3] is reported as -8%. The growth inhibition [4] was 103% (active), the outcome [5] was “inactive” and the outcome [6] was “inactive”. For the same compound, the outcome [7] was “inactive” and the outcome [8] was “inactive”.
For `CCCCNc1cc(NCCCC)c2c(n1)[nH]c1ccccc12`, the growth inhibition [1] was 94% (active), the inhibition [2] was 13% and the inhibition [3] was -1%. The growth inhibition [4] was 100% (active), the outcome [5] was “inactive” and the outcome [6] was “inactive”. For the same compound, the outcome [7] was “inactive” and the outcome [8] was “inactive”.
In the case of `Cc1sc2ncnc(Sc3nc4ccccc4[nH]3)c2c1C`, the growth inhibition [1] is reported as 100% (active), the inhibition [2] is reported as 14% and the inhibition [3] is reported as 1%. For the same compound, the growth inhibition [4] was 99% (active), the outcome [5] was “inactive” and the outcome [6] was “inactive”. For the same compound, the outcome [7] was “inactive” and the outcome [8] was “inactive”.
`Cc1c(S(=O)(=O)Nc2ccc3nccc(N4CCN[C@H](C)C4)c3c2)sc2ccc(Cl)cc12` showed a growth inhibition [1] of 0%, an inhibition [2] of 16% and an inhibition [3] of -3%. For the same compound, the growth inhibition [4] was 96% (active), the outcome [5] was “inactive” and the outcome [6] was “inactive”. The outcome [7] was “inactive” and the outcome [8] was “inactive”.
For `COc1ccccc1CCN1CCC(CN(C)Cc2ccc(O)c(Cl)c2)CC1`, the growth inhibition [1] was 52% (active), the inhibition [2] was 19% and the inhibition [3] was -3%. For the same compound, the growth inhibition [4] was 101% (active), the outcome [5] was “inactive” and the outcome [6] was “inactive”. The outcome [7] was “inactive” and the outcome [8] was “inactive”.
`O=c1cc(NCCCNCc2cc(C(F)(F)F)ccc2F)[nH]c2ccccc12` showed a growth inhibition [1] of 43%, an inhibition [2] of 0% and an inhibition [3] of -2%. For the same compound, the growth inhibition [4] was 94% (active), the outcome [5] was “inactive” and the outcome [6] was “inactive”. The outcome [7] was “inactive” and the outcome [8] was “inactive”.
With `O=C(Nc1ccc(Br)cc1)c1cc(Br)ccc1NS(=O)(=O)c1ccc(C(F)(F)F)cc1` the growth inhibition [1] was 56% (active), the inhibition [2] was 53% (active) and the inhibition [3] was 2%. The growth inhibition [4] was 100% (active), the outcome [5] was “inactive” and the outcome [6] was “inactive”. For the same compound, the outcome [7] was “inactive” and the outcome [8] was “inactive”.
In the case of `CN(C)CCOc1ccc(-c2cc(-c3ccc(Cl)c(O)c3)c(-c3ccncc3)[nH]2)cc1`, the growth inhibition [1] is reported as 92% (active), the inhibition [2] is reported as 54% (active) and the inhibition [3] is reported as 5%. The growth inhibition [4] was 98% (active), the outcome [5] was “inactive” and the outcome [6] was “inactive”. For the same compound, the outcome [7] was “inactive” and the outcome [8] was “inactive”.
Compound `CCN(CC)c1ccc(C=CC(=O)NCCN2CCC(N(C)C3CCCCC3C)CC2)cc1` (centres undefined) has a growth inhibition [1] of 18%, an inhibition [2] of 29% and an inhibition [3] of -3%. The growth inhibition [4] was 88% (active), the outcome [5] was “inactive” and the outcome [6] was “inactive”. For the same compound, the outcome [7] was “inactive” and the outcome [8] was “inactive”.
In the case of `CC(C)(C)C(=O)Nc1ccccc1Oc1ccc(Cl)cc1`, the growth inhibition [1] is reported as 96% (active), the inhibition [2] is reported as 54% (active) and the inhibition [3] is reported as 7%. The growth inhibition [4] was 92% (active), the outcome [5] was “inactive” and the outcome [6] was “inactive”. For the same compound, the outcome [7] was “inactive” and the outcome [8] was “inactive”.
With `Brc1ccsc1-c1nc(NCCC(c2ccccc2)c2ccccc2)no1` the growth inhibition [1] was 81% (active), the inhibition [2] was 17% and the inhibition [3] was -5%. The growth inhibition [4] was 94% (active), the outcome [5] was “inactive” and the outcome [6] was “inactive”. For the same compound, the outcome [7] was “inactive” and the outcome [8] was “inactive”.
In the case of `CCOC(=O)c1c(CCc2ccc(C(F)(F)F)cc2)nc2c(c1-c1ccc(C(=O)N[C@@H](C)c3ccncc3)cc1)C(=O)N1CCC[C@@H]21`, the growth inhibition [1] is reported as 68% (active), the inhibition [2] is reported as -3% and the inhibition [3] is reported as -2%. The growth inhibition [4] was 85% (active), the outcome [5] was “inactive” and the outcome [6] was “inactive”. The outcome [7] was “inactive” and the outcome [8] was “inactive”.
`COc1cccc(C(=O)NC(NC(=S)Nc2ccc(OC)cc2[N+](=O)[O-])C(Cl)(Cl)Cl)c1` (centres undefined) gave a growth inhibition [1] of 49%, an inhibition [2] of 9% and an inhibition [3] of -2%. The growth inhibition [4] was 99% (active), the outcome [5] was “inactive” and the outcome [6] was “inactive”. For the same compound, the outcome [7] was “inactive” and the outcome [8] was “inactive”.
Compound `COc1ccc2nccc([C@@H](O)CN3CCC(NCc4nc5cc(F)c(F)cc5[nH]4)CC3)c2c1` has a growth inhibition [1] of 36%, an inhibition [2] of 12% and an inhibition [3] of -1%. For the same compound, the growth inhibition [4] was 96% (active), the outcome [5] was “inactive” and the outcome [6] was “inactive”. The outcome [7] was “inactive” and the outcome [8] was “inactive”.
For `CCC(=O)N[C@@H]1CN[C@@H](C#Cc2cc3c(Nc4ccc(OCc5cccc(F)c5)c(Cl)c4)ncnc3s2)C1`, the growth inhibition [1] was -5%, the inhibition [2] was 46% and the inhibition [3] was -3%. The growth inhibition [4] was 82% (active), the outcome [5] was “inactive” and the outcome [6] was “inactive”. The outcome [7] was “inactive” and the outcome [8] was “inactive”.
For `CCCC(C)N(Cc1ccc(C(C)(C)C)cc1)C(=O)c1cccc(OC)c1` (centres undefined), the growth inhibition [1] was 89% (active), the inhibition [2] was 9% and the inhibition [3] was 1%. For the same compound, the growth inhibition [4] was 100% (active), the outcome [5] was “inactive” and the outcome [6] was “inactive”. For the same compound, the outcome [7] was “inactive” and the outcome [8] was “inactive”.
Compound `CON(CCCN(C)C)C(=N)N` has a growth inhibition [1] of -4%, an inhibition [2] of 3% and an inhibition [3] of 1%. For the same compound, the growth inhibition [4] was 92% (active), the outcome [5] was “inactive” and the outcome [6] was “inactive”. The outcome [7] was “inactive” and the outcome [8] was “inactive”.
For `O=C(/C=C/c1ccc(Cl)c(Cl)c1)NCCCCCN1CCCN(C(=O)Nc2cc(Cl)cc(Cl)c2)CC1`, the growth inhibition [1] was 4%, the inhibition [2] was 53% (active) and the inhibition [3] was 6%. For the same compound, the growth inhibition [4] was 96% (active), the outcome [5] was “inactive” and the outcome [6] was “inactive”. The outcome [7] was “inactive” and the outcome [8] was “inactive”.
Compound `CC(C)(CNC(=O)C1CCN(CC2CCCCC2)CC1)c1nc(-c2ccc(Cl)c(O)c2)c(-c2ccncc2)[nH]1` has a growth inhibition [1] of 31%, an inhibition [2] of -6% and an inhibition [3] of -3%. The growth inhibition [4] was 98% (active), the outcome [5] was “inactive” and the outcome [6] was “inactive”. The outcome [7] was “inactive” and the outcome [8] was “inactive”.
For `CCNc1cc(C(=O)N[C@@H](Cc2ccccc2)[C@H](O)CNC(C)Cc2cccc(Cl)c2)cc(N2CCCCS2(=O)=O)c1` (some centres undefined), the growth inhibition [1] was 77% (active), the inhibition [2] was -6% and the inhibition [3] was 1%. For the same compound, the growth inhibition [4] was 98% (active), the outcome [5] was “inactive” and the outcome [6] was “inactive”. For the same compound, the outcome [7] was “inactive” and the outcome [8] was “inactive”.
With `CCc1cc(-c2onc(C)c2-c2cc3ccccc3o2)c(O)cc1OC` the growth inhibition [1] was 33%, the inhibition [2] was 48% and the inhibition [3] was -2%. The growth inhibition [4] was 95% (active), the outcome [5] was “inactive” and the outcome [6] was “inactive”. For the same compound, the outcome [7] was “inactive” and the outcome [8] was “inactive”.
In the case of `O=C(Nc1ccc(C(F)(F)F)cc1)c1cc(Br)cnc1NCCCn1ccnc1`, the growth inhibition [1] is reported as 98% (active), the inhibition [2] is reported as 32% and the inhibition [3] is reported as 2%. The growth inhibition [4] was 99% (active), the outcome [5] was “inactive” and the outcome [6] was “inactive”. For the same compound, the outcome [7] was “inactive” and the outcome [8] was “inactive”.
With `O=C(N[C@@H](Cc1ccccc1)C(=O)NC1CCCCCC1)c1ccc(O)c(-c2ccc(Cl)c(Cl)c2)c1` the growth inhibition [1] was 99% (active), the inhibition [2] was -6% and the inhibition [3] was -9%. For the same compound, the growth inhibition [4] was 92% (active), the outcome [5] was “inactive” and the outcome [6] was “inactive”. For the same compound, the outcome [7] was “inactive” and the outcome [8] was “inactive”.
In the case of `O=C(Cc1ccc(-n2cnnn2)cc1)N(Cc1cncn1Cc1cccc(C(F)(F)F)c1)CC1CC1`, the growth inhibition [1] is reported as -2%, the inhibition [2] is reported as -12% and the inhibition [3] is reported as 0%. The growth inhibition [4] was 86% (active), the outcome [5] was “inactive” and the outcome [6] was “inactive”. For the same compound, the outcome [7] was “inactive” and the outcome [8] was “inactive”.
With `NC(N)=NC(=O)Nc1cc(Br)c(Br)c(Br)c1` the growth inhibition [1] was 89% (active), the inhibition [2] was 0% and the inhibition [3] was 1%. For the same compound, the growth inhibition [4] was 101% (active), the outcome [5] was “inactive” and the outcome [6] was “inactive”. The outcome [7] was “inactive” and the outcome [8] was “inactive”.
With `CN(C)C(=O)c1cccc(COc2ccc(N3C(N)=NC(N)=NC3(C)C)cc2Cl)c1` the inhibition [3] was 1%, the outcome [5] was “inactive” and the outcome [6] was “inactive”. The outcome [7] was “inactive” and the outcome [8] was “inactive”.
In the case of `COc1ccc(C2CCN(CCCNC(=O)c3ccc(NC(=O)c4ccc(Cl)cc4)cc3)CC2)c(OC)c1`, the growth inhibition [1] is reported as 58% (active), the inhibition [2] is reported as 26% and the inhibition [3] is reported as 3%. For the same compound, the growth inhibition [4] was 99% (active), the outcome [5] was “inactive” and the outcome [6] was “inactive”. For the same compound, the outcome [7] was “inactive” and the outcome [8] was “inactive”.

Reference: PubChem BioAssay
